Measurements reported in PubChem BioAssay AID1159580 (chemical genetic matrix, 2015).
In all, about 5,500 compounds went through this assay and about 2,000 (36%) were called active. Roughly 18% stayed inconclusive and do not appear here. Rule as the data show it: active = normalized growth mostly below about 0.91 (no sharp cut-off); inconclusive = no clear call, values can overlap the other calls; inactive = mostly above about 0.92. Some of the results follow.

Assay: chemical genetic growth profiling, strain panel (AID 1159580);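 also: tested at 20 µM; growth read once vehicle control cultures reached saturation at 30 °C; 1 = growth at the plate median or of vehicle wells; lower values mean less growth of the strain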
Conditions: S. cerevisiae deletion strains, growth OD
[1] = locus YAL013W, strain DEP1, hits give low values
[2] = locus YBR229C, strain ROT2, hits give low values
[3] = locus YDL101C, strain DUN1, hits give low values
[4] = locus YDR150W, strain NUM1, hits give low values
[5] = locus YEL061C, strain CIN8, hits give low values
[6] = locus YGR078C, strain PAC10, hits give low values
[7] = locus YHR030C, strain SLT2, hits give low values
[8] = locus YHR087W, strain rtc3, hits give low values
[9] = locus YJL187C, strain SWE1, hits give low values
[10] = locus YJR043C, strain POL32, hits give low values
[11] = locus YJR075W, strain HOC1, hits give low values
[12] = locus YKL190W, strain CNB1, hits give low values
[13] = locus YLR039C, strain RIC1, hits give low values
[14] = locus YLR058C, strain SHM2 (second series), hits give low values
[15] = locus YLR085C, strain ARP6, hits give low values
[16] = locus YLR262C, strain YPT6, hits give low values
[17] = locus YML094W, strain GIM5, hits give low values
[18] = locus YMR219W, strain ESC1, hits give low values
[19] = locus YMR263W, strain SAP30, hits give low values
[20] = locus YNL153C, strain GIM3, hits give low values
[21] = locus YNL298W, strain CLA4 (second series), hits give low values
[22] = locus YNL322C, strain KRE1, hits give low values
[23] = locus YNR030W, strain Alg12, hits give low values
[24] = locus YPL055C, strain LGE1, hits give low values
[25] = locus YPL241C, strain CIN2, hits give low values
[26] = locus YPR135W, strain CTF4, hits give low values

Measured: normalized growth

N#Cc1cccc(CSC2=NCN(C3CC3)CN2)c1
inactive: [1] 1 | [2] 1.01 | [3] 0.98 | [4] 0.934 | [5] 1.02 | [6] 0.996 | [7] 1 | [8] 1.03 | [9] 1 | [10] 0.979 | [11] 0.989 | [12] 1.01 | [13] 1.05 | [14] 1.01 | [15] 0.993 | [16] 1.04 | [17] 1.01 | [18] 1.01 | [19] 0.952 | locus YMR307W, strain GAS1, hits give low values 0.978 | [20] 0.997 | [21] 1.02 | [22] 0.999 | [23] 1.02 | [24] 0.886 | [25] 1.01 | [26] 1

N#Cc1cccc(CSc2nc3ccc(C(F)(F)F)cc3[nH]2)c1
active: locus YLR113W, strain HOG1, hits give low values 0.793
inactive: locus YAR019C, strain CDC15, hits give low values 0.965 | locus YBL105C, strain PKC1, hits give low values 0.968 | locus YBR135W, strain CKS1, hits give low values 0.973 | locus YBR136W, strain MEC1, hits give low values 0.968 | locus YBR160W, strain CDC28, hits give low values 0.968 | locus YDL017W, strain CDC7, hits give low values 0.972 | locus YDL028C, strain MPS1, hits give low values 0.978 | [3] 0.969 | locus YDL108W, strain KIN28, hits give low values 0.973 | locus YDL132W, strain cdc53, hits give low values 0.976 | locus YDL214C, strain PRR2, hits give low values 0.893 | locus YDR052C, strain DBF4, hits give low values 0.962 | locus YDR054C, strain cdc34, hits give low values 0.962 | locus YDR226W, strain ADK1, hits give low values 0.969 | locus YDR477W, strain SNF1, hits give low values 0.903 | locus YER123W, strain YCK3, hits give low values 0.881 | locus YER133W, strain GLC7, hits give low values 0.895 | locus YFL009W, strain cdc4, hits give low values 0.974 | locus YFL029C, strain CAK1, hits give low values 0.966 | locus YFR003C, strain YPI1, hits give low values 0.97 | locus YFR019W, strain FAB1, hits give low values 0.936 | locus YFR028C, strain CDC14, hits give low values 0.971 | locus YGR040W, strain KSS1, hits give low values 0.908 | locus YGR052W, strain FMP48, hits give low values 0.938 | locus YGR092W, strain DBF2, hits give low values 0.933 | [7] 0.858 | locus YHR079C, strain IRE1, hits give low values 0.851 | locus YHR082C, strain KSP1, hits give low values 0.965 | locus YHR205W, strain SCH9, hits give low values 0.898 | locus YIL147C, strain SLN1, hits give low values 0.972 | locus YJL095W, strain BCK1, hits give low values 0.901 | locus YJL128C, strain PBS2, hits give low values 0.909 | locus YJL157C, strain FAR1, hits give low values 0.89 | locus YJR016C, strain ILV3, hits give low values 0.97 | locus YJR066W, strain TOR1 (second series), hits give low values 0.848 | locus YJR066W, strain TOR1, hits give low values 0.935 | locus YKL048C, strain ELM1, hits give low values 0.963 | locus YKL067W, strain YNK1, hits give low values 0.889 | locus YKL101W, strain HSL1, hits give low values 0.901 | locus YKL193C, strain SDS22, hits give low values 0.973 | locus YKL203C, strain TOR2, hits give low values 0.937 | locus YLR133W, strain CKI1, hits give low values 0.898 | locus YLR403W, strain SFP1, hits give low values 0.907 | locus YML070W, strain DAK1, hits give low values 0.889 | locus YMR001C, strain CDC5, hits give low values 0.971 | locus YMR205C, strain PFK2 (second series), hits give low values 0.924 | locus YMR277W, strain FCP1, hits give low values 0.969 | locus YNL006W, strain LST8, hits give low values 0.97 | locus YNL020C, strain ARK1, hits give low values 0.892 | locus YNL161W, strain CBK1, hits give low values 0.965 | locus YNL183C, strain NPR1, hits give low values 0.92 | locus YNL207W, strain RIO2, hits give low values 0.966 | locus YNL222W, strain SSU72, hits give low values 0.976 | locus YNL307C, strain MCK1 (second series), hits give low values 0.89 | locus YOL078W, strain AVO1, hits give low values 0.974 | locus YOL136C, strain PFK27, hits give low values 0.858 | locus YOR061W, strain CKA2, hits give low values 0.9 | locus YOR119C, strain RIO1, hits give low values 0.962 | locus YOR231W, strain MKK1, hits give low values 0.871 | locus YOR329C, strain SCD5, hits give low values 0.96 | locus YPL031C, strain PHO85, hits give low values 0.88 | locus YPL153C, strain RAD53, hits give low values 0.899 | locus YPL204W, strain HRR25, hits give low values 0.877 | locus YPL209C, strain IPL1, hits give low values 0.967 | locus YPL256C, strain CLN2, hits give low values 0.882 | locus YPR025C, strain CCL1, hits give low values 0.972 | locus YPR106W, strain ISR1, hits give low values 0.956 | locus YPR111W, strain DBF20, hits give low values 0.946 | strain NNK1, hits give low values 0.944 | strain TSCII, hits give low values 0.965

Cc1c(C)c(C)c(CSc2nc3ccccc3[nH]2)c(C)c1C
inactive: [1] 1.01 | [2] 1.02 | locus YCL061C, strain MRC1, hits give low values 1.04 | [3] 1.03 | locus YDL134C, strain PPH21, hits give low values 1.02 | [4] 1.02 | [5] 1.03 | [6] 1.03 | [7] 1.08 | [8] 1.04 | [9] 1.01 | [10] 1.04 | [11] 1.07 | [12] 1.03 | [13] 1.02 | [14] 1.06 | [15] 1.01 | [16] 1.03 | [17] 1.03 | [18] 1.01 | [19] 1.03 | [20] 1.05 | [21] 1.05 | [22] 1.02 | [23] 1.03 | [24] 1.08 | [25] 1.03 | [26] 1.26
